{
  "source": "PubChem BioAssay (Tox21)",
  "note": "Inconclusive results are not listed. Where a call stands in place of a potency, no number is given. Activity calls are given as the source filed them. The call rests on the fitted dose curve.",
  "data": [
    {"test": "p53 small molecule agonists, cell-based qHTS assay with rat liver microsomes: qHTS cell viability counter screen (AID 1963580); further: nearly all actives have a fitted effect of over 45% in size", "details": "p53RE-bla HCT-116 + rat microsomes, ATP viability, 16 h; series mostly up to 66 µM", "source_text": "National Center for Advancing Translational Sciences [NCATS]\nDivision of Preclinical Innovation [DPI]\nU.S. Environmental Protection Agency [EPA]\nNational Institutes of Environmental Health Sciences [NIEHS]\nNational Toxicology Program [NTP]\nU.S. Food and Drug Administration [FDA]\np53, a tumor suppressor protein, is activated following cellular insult, including DNA damage and other cellular stresses. The activation of p53 regulates cell fate by inducing DNA repair, cell cycle arrest, apoptosis, or cellular senescence. The activation of p53, therefore, is a good indicator of DNA damage and other cellular stresses. The CellSensor p53RE-bla HCT-116 cell line contains a stably integrated beta-lactamase reporter gene under control of the p53 response elements. The activation of the reporter gene under culture conditions can be detected by fluorescence intensity. This cell line was used to screen the Tox21 10K compound library in the condition of presence of rat liver microsomes and to identify agonists that activate the p53 signaling pathway after in vitro metabolic activation (Ooka et al., Archive of Toxicology 96:1975-1987, 2022). The cytotoxicity of the Tox21 compound library against the p53 RE-bla HCT-116 cell line was tested in parallel by measuring the intra cellular ATP content in the same wells.\nTox21 Assay Protocol Summary:\nThe p53RE-bla cells were dispensed at 4,000cells/3ul/well in 1536-well black-clear bottom plates. After the assay plates were incubated at 37 C, 5% CO2 incubator for 5 hours, 23 nL of compounds dissolved in DMSO, positive controls or DMSO only was transferred to the assay plate. Following compound addition, 3 uL of rat liver microsomes (Molecular Toxicology, Boone, NC) at final concentration of 0.5 mg/mL and 1uL of B-Nicotinamide adenine dinucleotide 2'-phosphate (NADPH) at final concentration of 0.5 mg/mL were transferred to the assay plate. The plates were incubated at 37 C for 16 hours. 1 uL of LiveBLAzer detection mixture was added to each well and the plates were incubated at room temperature in the dark for 2 h. Fluorescence intensity at 460 and 530 nm emission and 405 nm excitation were measured by an Envision plate reader. For cell viability readout that measures cytotoxicity, 4 ul/well of CellTiter-Glo reagent was added into the assay plates using a Flying Reagent Dispenser. After 30 min incubation at room temperature, the luminescence intensity in the plates was measured using a ViewLux plate reader.", "values": [
      {"smiles": "COCCO", "Potency": "inactive"},
      {"smiles": "Cc1cc(C)c(C=O)c(C)c1", "Potency": "inactive"},
      {"smiles": "CCOc1cc(OCC)c(C(=O)CCC(=O)O)cc1OCC", "Potency": "inactive"},
      {"smiles": "O=C1c2ccccc2C(=O)C1c1nc2ccccc2c(Br)c1O", "Potency": "inactive"},
      {"smiles": "S=c1[nH][nH]c(=S)s1", "Potency": "inactive"},
      {"smiles": "CC(=O)N(CC(O)CN(C(C)=O)c1c(I)c(C(=O)NCC(O)CO)c(I)c(C(=O)NCC(O)CO)c1I)c1c(I)c(C(=O)NCC(O)CO)c(I)c(C(=O)NCC(O)CO)c1I", "note": "(stereo not given)", "Potency": "inactive"},
      {"smiles": "Cc1ccc(N(CCO)CCO)cc1", "Potency": "inactive"},
      {"smiles": "CC[C@H]1OC(=O)[C@H](C)[C@@H](O[C@H]2C[C@@](C)(OC)[C@@H](O)[C@H](C)O2)[C@H](C)[C@@H](O[C@@H]2O[C@H](C)C[C@H](N(C)C)[C@H]2O)[C@](C)(O)C[C@@H](C)C(=O)[C@H](C)[C@@H](O)[C@]1(C)O", "Potency": "inactive"},
      {"smiles": "C=C[Si](C)(C)Cl", "activity change, negative = cytotoxicity": "8.84% [at 5.99 µM] (inactive)"},
      {"smiles": "CC(C(=O)O)c1ccc(/C=C2\\CCCCC2=O)cc1", "note": "(stereo not given)", "Potency": "inactive"},
      {"smiles": "CCC1=C(C)CN(C(=O)NCCc2ccc(S(=O)(=O)NC(=O)NC3CCC(C)CC3)cc2)C1=O", "note": "(stereo not given)", "Potency": "inactive"},
      {"smiles": "CCCN(CCC)CCc1cccc2c1CC(=O)N2", "Potency": "inactive"},
      {"smiles": "COc1ccc(CCC(=O)c2c(O)cc(O[C@@H]3O[C@H](CO)[C@@H](O)[C@H](O)[C@H]3O[C@@H]3O[C@@H](C)[C@H](O)[C@@H](O)[C@H]3O)cc2O)cc1O", "Potency": "inactive"},
      {"smiles": "CCCCCc1ccco1", "Potency": "inactive"},
      {"smiles": "CCCCNS(=O)(=O)c1ccc(C)cc1", "Potency": "inactive"},
      {"smiles": "O=C(O)CCCC[P+](c1ccccc1)(c1ccccc1)c1ccccc1", "Potency": "inactive"},
      {"smiles": "NC1[C@H]2CN(c3nc4c(cc3F)c(=O)c(C(=O)O)cn4-c3ccc(F)cc3F)C[C@@H]12", "note": "(stereo not given in full)", "Potency": "inactive"},
      {"smiles": "C[C@@H]1C[C@H]2[C@@H]3CCC4=CC(=O)C=C[C@]4(C)[C@@]3(F)[C@@H](O)C[C@]2(C)[C@@]1(O)C(=O)CO", "Potency": "inactive"},
      {"smiles": "C=C(C)c1cccc(C(C)(C)N=C=O)c1", "Potency": "inactive"},
      {"smiles": "C=COCC1CCC(COC=C)CC1", "note": "(stereo not given)", "Potency": "inactive"},
      {"smiles": "CC(C)=CCCC(C)C=O", "note": "(stereo not given)", "Potency": "inactive"},
      {"smiles": "O=C=NCc1cccc(CN=C=O)c1", "activity change, negative = cytotoxicity": "10.6% [at 13.5 µM] (inactive)"},
      {"smiles": "CCCCOc1cc(C(=O)NCCN(CC)CC)c2ccccc2n1", "Potency": "inactive"},
      {"smiles": "CCCCCCCCCC[N+](C)(C)[O-]", "Potency": "inactive"},
      {"smiles": "OCCN1C[C@H](O)[C@@H](O)[C@H](O)[C@H]1CO", "Potency": "inactive"},
      {"smiles": "COc1cc2c3cc1Oc1cc(ccc1O)C[C@@H]1c4c(cc(OC)c(O)c4Oc4ccc(cc4)C[C@@H]3N(C)CC2)CC[N+]1(C)C", "Potency": "inactive"},
      {"smiles": "CCCCCCCCCCCCN1CCOCC1", "Potency": "inactive"},
      {"smiles": "CC(C)C[C@@H](N)C(=O)O", "activity change, negative = cytotoxicity": "-0.234% [at 13.5 µM] (inactive)"},
      {"smiles": "[Cl][Sc]([Cl])[Cl]", "Potency": "inactive"},
      {"smiles": "O=C(NC(Cc1cc(=O)[nH]c2ccccc12)C(=O)O)c1ccc(Cl)cc1", "note": "(stereo not given)", "Potency": "inactive"},
      {"smiles": "O=C(Nc1cccc(C2=NCCN2)c1)Nc1cccc(C2=NCCN2)c1", "activity change, negative = cytotoxicity": "0.748% [at 13.5 µM] (inactive)"},
      {"smiles": "CCCCCCCCN1CCCC1=O", "Potency": "inactive"},
      {"smiles": "NC(=O)N1c2ccccc2CC(=O)c2ccccc21", "Potency": "inactive"},
      {"smiles": "C=C1C[C@@]23CC[C@H]4[C@@](C)(CCC[C@@]4(C)C(=O)O[C@@H]4O[C@H](CO)[C@@H](O)[C@H](O)[C@H]4O)[C@@H]2CC[C@]1(O[C@@H]1O[C@H](CO)[C@@H](O)[C@H](O[C@@H]2O[C@H](CO)[C@@H](O)[C@H](O)[C@H]2O)[C@H]1O[C@@H]1O[C@H](CO)[C@@H](O)[C@H](O)[C@H]1O)C3", "Potency": "inactive"},
      {"smiles": "Cc1c(Cn2ccnc2)c2ccccc2n1CCC(=O)O", "Potency": "inactive"},
      {"smiles": "CCCCCN=C(N)N/N=C/c1c[nH]c2ccc(OC)cc12", "Potency": "inactive"},
      {"smiles": "NC(N)=NC(=O)Cc1c(Cl)cccc1Cl", "Potency": "inactive"},
      {"smiles": "CNCc1ccccc1", "Potency": "inactive"},
      {"smiles": "C[N+](C)(C)CC(O)CC(=O)[O-]", "note": "(stereo not given)", "Potency": "inactive"},
      {"smiles": "CC(CC(C#N)(c1ccccc1)C(C)C)N(C)C", "note": "(stereo not given)", "Potency": "inactive"}
    ]}
  ]
}
